HDAC3 inh: HDAC3 deacetylase inhibitors, primary screen, biochemical, fluorescence, cell-free homogeneous; recombinant HDAC3, fluorogenic peptide/trypsin coupled; 320,000 tested, 0.15% active; Histone deacetylase 3 (Homo sapiens), O15379; inhibition, % at 8.3 µM; in the data active means inhibition above about 26%, passing the limit was not always enough
Target sequence (O15379 whole entry, looked up): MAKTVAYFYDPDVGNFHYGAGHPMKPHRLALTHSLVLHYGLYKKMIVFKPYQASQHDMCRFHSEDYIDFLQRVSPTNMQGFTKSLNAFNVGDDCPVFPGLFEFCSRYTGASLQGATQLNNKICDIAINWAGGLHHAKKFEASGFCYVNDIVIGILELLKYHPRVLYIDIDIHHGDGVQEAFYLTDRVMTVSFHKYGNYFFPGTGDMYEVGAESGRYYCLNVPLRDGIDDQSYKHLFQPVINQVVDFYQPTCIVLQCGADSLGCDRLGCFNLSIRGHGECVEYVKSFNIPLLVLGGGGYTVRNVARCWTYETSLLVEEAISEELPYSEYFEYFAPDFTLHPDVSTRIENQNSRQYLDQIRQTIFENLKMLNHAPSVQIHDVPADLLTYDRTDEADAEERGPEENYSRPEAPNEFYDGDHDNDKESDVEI
LANA DNA inh: inhibitors of KSHV C-LANA binding to DNA, primary screen, biochemical, fluorescence polarization, FAM-LBS DNA, MBP-C-LANA, single point; inhibition, % at 9 µM; 340,000 tested, 0.078% active; AID 504423, 2011;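 active means highest replicate inhibition at or above 60% at 9 µM, even if other replicates fall short; inactive means all replicates below 60% inhibition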
NSD2 inh: NSD2 histone methyltransferase inhibitors, primary screen, biochemical, AlphaScreen, single concentration, set 2 | NSD2 peptide methylation, 120 min | inhibition, % at 12.5 µM | 310,000 tested, 0.54% active | AID 743445, 2014; in the data active means inhibition above about 50%
Keap1-Nrf2 PPI: Keap1-Nrf2 protein-protein interaction inhibitors, primary screen, biochemical, fluorescence polarization, single point | Kelch-like ECH-associated protein 1 (Homo sapiens), Q14145 | Keap1 Kelch-Nrf2 peptide fluorescence polarization, 1536-well | inhibition, % at 9.4 µM | 340,000 tested, 0.15% active | AID 504523, 2011; in the data active means inhibition above about 12%;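 further: human Keap1 Kelch domain with fluorescein labeled Nrf2 9mer peptide probe; higher means more block of Keap1 binding to Nrf2 peptide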
CASP6 VEID inh: human caspase-6 inhibitors, primary screen, biochemical, VEID-R110 fluorescence, single point, set 2. purified caspase-6, Z-VEID-R110 cleavage fluorescence. AID 686996, 2013. 350,000 tested, 0.53% active. inhibition, % at 12.5 µM;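 active means mean inhibition across replicates at least about 35%, with every replicate also reaching that limit, limit read from the data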
Glyco luc inh: increase of ERlucT glycosylation luciferase signal, primary screen, N-linked glycosylation inhibitor project, D54 ERlucT cells, luminescence, set 2 | D54 ERlucT glycosylation luciferase reporter, 24 h; percent of 100 nM tunicamycin response | reporter increase, % at 12.5 µM | 360,000 tested, 0.23% active;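 active means mean luciferase reporter signal, scaled so untreated is 0 and the glycosylation-blocking control 100, at or above a set limit in every replicate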;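 further: luciferase carries N-glycosylation sites so blocking glycosylation raises the light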
Numbers stand for hits. An excerpt weighted towards active compounds, which were near 1.1% of everything screened.

For O=S(=O)(NCc1cccnc1)c1ccc(Cl)cc1 the results were HDAC3 inh inactive, LANA DNA inh inactive, NSD2 inh inactive, Keap1-Nrf2 PPI inactive, CASP6 VEID inh 46.6 and Glyco luc inh inactive.
CCOC(=O)CCCCC(=O)c1[nH]c(=O)[nH]c1CSc1nc(C)cc(C)n1 was read as HDAC3 inh inactive, LANA DNA inh inactive, Keap1-Nrf2 PPI inactive and Glyco luc inh inactive.
Screening CC1Sc2n(c3ccccc3[n+]2C)N=C1c1ccccc1 (stereo unspecified) returned HDAC3 inh inactive, LANA DNA inh inactive, Keap1-Nrf2 PPI inactive and Glyco luc inh inactive.
CCOc1ccc(Nc2nc(Cc3nnc(SCC(=O)NCC4CCCO4)n3C)cs2)cc1 (stereo unspecified) was read as HDAC3 inh inactive, LANA DNA inh inactive, NSD2 inh inactive, Keap1-Nrf2 PPI inactive, CASP6 VEID inh 37 and Glyco luc inh inactive.
For C[C@H](CO)N1C[C@H](C)[C@@H](CN(C)C(=O)Nc2ccc(C(F)(F)F)cc2)Oc2ccc(NC(=O)Nc3ccc(C(F)(F)F)cc3)cc2C1=O the results were HDAC3 inh 35.3, LANA DNA inh inactive, Keap1-Nrf2 PPI inactive, CASP6 VEID inh inactive and Glyco luc inh inactive.
Screening Oc1ccc(CCNc2c3ccccc3nc3ccccc23)cc1O returned HDAC3 inh inactive, LANA DNA inh inactive, NSD2 inh inactive, Keap1-Nrf2 PPI inactive, CASP6 VEID inh inactive and Glyco luc inh 37.4.
`CO[C@@H]1CN(C)C(=O)c2ccc(NC(=O)C3CCC3)cc2OC[C@H](C)N(C(=O)NC(C)C)C[C@@H]1C` gave CASP6 VEID inh inactive.
`C[C@H]1c2cccc(O)c2C(O)=C2C(=O)[C@]3(O)C(O)=C(C(N)=O)C(=O)[C@@H](N(C)C)[C@@H]3[C@@H](O)[C@@H]21` gave HDAC3 inh inactive, LANA DNA inh inactive, Keap1-Nrf2 PPI inactive and Glyco luc inh inactive.
Screening O=C(Nc1ccccc1F)c1coc(=O)c(Br)c1 returned HDAC3 inh inactive, LANA DNA inh 87, NSD2 inh inactive, Keap1-Nrf2 PPI inactive, CASP6 VEID inh 74 and Glyco luc inh inactive.
`C[C@H]1CN([C@@H](C)CO)C(=O)Cc2cc(N(C)C)ccc2O[C@H]1CN(C)S(C)(=O)=O` gave CASP6 VEID inh inactive.
For CCCC#Cc1ccc([C@H]2[C@@H](C#N)N(C(=O)C3CCCC3)[C@H]2CO)cc1 the results were CASP6 VEID inh inactive.
`Cc1cccc(-c2nnc(SCC(=O)c3ccc(F)cc3)n2C)c1` gave NSD2 inh inactive.
COc1cccc2nc3c(C(=O)NCCN(C)C)cccc3cc12 was read as LANA DNA inh inactive, Keap1-Nrf2 PPI inactive, CASP6 VEID inh inactive and Glyco luc inh 48.6.
[O-][n+]1cccc2cccc(O)c21 was read as LANA DNA inh inactive, NSD2 inh inactive, Keap1-Nrf2 PPI inactive, CASP6 VEID inh inactive and Glyco luc inh inactive.
For CC(=O)c1cccc(NC(=O)CSc2ncc(C(=O)Nc3ccccc3)c(=O)n2C)c1 the results were HDAC3 inh inactive, LANA DNA inh inactive, NSD2 inh inactive, Keap1-Nrf2 PPI inactive, CASP6 VEID inh inactive and Glyco luc inh 30.1.
For O=c1oc2c3c4c(cc2s1)CCCN4CCC3 the results were HDAC3 inh inactive, LANA DNA inh inactive, NSD2 inh inactive, Keap1-Nrf2 PPI inactive and Glyco luc inh inactive.
For CS(=O)(=O)N1N=C(c2ccco2)CC1c1ccco1 (stereo unspecified) the results were HDAC3 inh inactive, LANA DNA inh inactive, NSD2 inh inactive, Keap1-Nrf2 PPI inactive, CASP6 VEID inh 62 and Glyco luc inh inactive.
For COc1ccc(/C(N)=N/OC(=O)c2ccco2)cc1OC the results were HDAC3 inh inactive, LANA DNA inh inactive, NSD2 inh inactive, Keap1-Nrf2 PPI inactive, CASP6 VEID inh inactive and Glyco luc inh inactive.
`CCOc1cc(-c2c(C#N)c(N)nc3c2CCCC3C)ccc1O` (stereo unspecified) gave HDAC3 inh inactive, LANA DNA inh inactive, NSD2 inh inactive, Keap1-Nrf2 PPI inactive and Glyco luc inh inactive.
For C[C@H](O)C#Cc1cnc2c(c1)C(=O)N([C@H](C)CO)C[C@H](C)[C@@H](CN(C)Cc1cccc(F)c1)O2 the results were CASP6 VEID inh inactive.
For COc1ccccc1NC(=O)N1C[C@@H]2[C@H](c3ccccc31)[C@H](CO)N2CC1CCCC1 the results were CASP6 VEID inh inactive.
For CCOC(=O)C1=C(O)/C(=C/c2ccc(OCC(=O)O)c(OC)c2)SC1=Nc1ccc(OCC)cc1 the results were HDAC3 inh inactive, LANA DNA inh inactive, NSD2 inh inactive, Keap1-Nrf2 PPI inactive, CASP6 VEID inh 36.7 and Glyco luc inh inactive.
`Cn1c(C(=O)N2CCCC(Nc3ccc(F)cc3)C2)cc2ccccc21` (stereo unspecified) gave HDAC3 inh inactive, LANA DNA inh inactive, NSD2 inh inactive, Keap1-Nrf2 PPI inactive, CASP6 VEID inh 41 and Glyco luc inh inactive.
COc1cc(SC)ccc1C(=O)OC(C)C(=O)NC1CCCC1 (stereo unspecified) was read as LANA DNA inh inactive, NSD2 inh inactive, Keap1-Nrf2 PPI inactive, CASP6 VEID inh 38 and Glyco luc inh inactive.
For O=C(C1=C[C@@H](c2ccccc2)C[C@@H](OCc2ccc(CO)cc2)O1)N1CCCC1 the results were CASP6 VEID inh inactive.
`COc1cc(NCc2ccccc2)c2ncn(C(C)C)c2c1` gave HDAC3 inh inactive, LANA DNA inh inactive, Keap1-Nrf2 PPI inactive, CASP6 VEID inh inactive and Glyco luc inh inactive.
For COc1cc(Nc2nc3c(N)cc(C(F)(F)F)cc3nc2-c2ccccc2)cc(OC)c1OC the results were LANA DNA inh inactive, NSD2 inh inactive, Keap1-Nrf2 PPI inactive, CASP6 VEID inh inactive and Glyco luc inh 26.3.
O=C(c1ccccn1)N1CC(=O)N2[C@H](CO)[C@H](c3ccc(C4=CCCC4)cc3)[C@@H]2C1 was read as CASP6 VEID inh inactive.
COc1ccc(CC(=O)Nc2ccc(-c3ccc4nnc(C)n4n3)cc2)cc1OC was read as HDAC3 inh inactive, LANA DNA inh inactive, NSD2 inh inactive, Keap1-Nrf2 PPI inactive, CASP6 VEID inh inactive and Glyco luc inh 30.
For COc1ccc(-n2c(NNC(C)=O)nc3sc4c(c3c2=O)CCCC4)cc1 the results were HDAC3 inh inactive, LANA DNA inh inactive, NSD2 inh inactive, Keap1-Nrf2 PPI inactive, CASP6 VEID inh 69 and Glyco luc inh inconclusive.
O=C1[C@H]2[C@@H](c3ccc(F)cc3)N3C(=O)N(c4cccc(Br)c4)C(=O)[C@@]3(Cc3ccccc3)[C@H]2C(=O)N1C1CCCCC1 was read as HDAC3 inh inactive, LANA DNA inh inactive, Keap1-Nrf2 PPI inactive, CASP6 VEID inh inactive and Glyco luc inh 67.2.
For O=C(C[C@H]1CC[C@@H]2[C@H](COC[C@H](O)CN2CC2CCOCC2)O1)NCC1CCCCC1 the results were CASP6 VEID inh inactive.

Assay outcomes from PubChem.
